Assay results reported in PubChem BioAssay (Tox21).
Values joined by “and” are separate entries in the source; they are usually repeats but may differ in a detail not shown here. Identical values can stand only once. Records with an inconclusive call do not appear. Active and inactive are the calls of the source. Unless noted, calls come from the whole dose curve; as a rule, active = well fitted inhibition curve with a large enough effect in the repeat runs; inconclusive = weak or mixed curves; inactive = no such curve, though single readings can be large or run the other way.
% is set by controls: 0 for no effect and ±100 for the full control effect.

What follows are compounds tested against Acetylcholinesterase (Homo sapiens) (UniProt P22303) (assay: Acetylcholinesterase (AChE) small molecule antagonists: enzyme-based qHTS assay (AID 1347397; calls by dose curve; note: nearly all actives have a fitted effect of over 55% in size)). Conditions: Potency: AChE enzyme activity inhibition; outcome: AChE enzyme activity inhibition; series mostly up to 115 µM; activity change, negative = inhibition: at the top concentration.
Sequence of Acetylcholinesterase (Homo sapiens) (P22303 whole entry, looked up): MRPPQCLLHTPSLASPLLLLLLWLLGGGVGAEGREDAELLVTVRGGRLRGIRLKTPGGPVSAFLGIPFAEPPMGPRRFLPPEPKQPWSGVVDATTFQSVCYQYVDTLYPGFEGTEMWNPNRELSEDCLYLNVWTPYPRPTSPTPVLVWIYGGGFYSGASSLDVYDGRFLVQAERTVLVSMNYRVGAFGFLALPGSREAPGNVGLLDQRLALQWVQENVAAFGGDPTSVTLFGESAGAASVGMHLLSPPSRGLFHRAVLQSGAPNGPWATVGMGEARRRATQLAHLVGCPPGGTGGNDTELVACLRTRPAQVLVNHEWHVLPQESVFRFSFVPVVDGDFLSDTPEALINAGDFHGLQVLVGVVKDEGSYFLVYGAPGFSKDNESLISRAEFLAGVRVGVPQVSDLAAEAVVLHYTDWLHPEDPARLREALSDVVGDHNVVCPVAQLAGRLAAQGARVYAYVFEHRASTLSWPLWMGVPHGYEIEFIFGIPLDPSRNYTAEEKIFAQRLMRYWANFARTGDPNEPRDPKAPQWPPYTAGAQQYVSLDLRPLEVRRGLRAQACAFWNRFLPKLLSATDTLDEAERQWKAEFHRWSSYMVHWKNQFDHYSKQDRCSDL
Summary of the method: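 Colorimetric DTNB read-out of thiocholine released from acetylthiocholine by recombinant human AChE (50 mU/mL as dispensed). Compounds were preincubated 30 min at RT before substrate/DTNB addition, with a 10 min RT reaction.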
CC(C)(C1CCC(O)CC1)C1CCC(O)CC1 (configuration not stated) was tested, and the “activity change, negative = inhibition” value was -0.516% (inactive).
With C[C@H](CN1CCOCC1)C(C(=O)N1CCCC1)(c1ccccc1)c1ccccc1 the “activity change, negative = inhibition” value was 0.675% (inactive).
CCOC(=O)CCl was tested, and the “activity change, negative = inhibition” value was -4.91% (inactive).
For Cl/C=C/CCl, the “activity change, negative = inhibition” value was 0.409% (inactive).
CC(=O)CN(CC(C)=O)N=O was tested, and the “activity change, negative = inhibition” value was -0.645% (inactive).
In the case of Oc1ccc(Cc2ccc(O)cc2)cc1, the “activity change, negative = inhibition” value is reported as 0% (inactive).
In the case of C[C@H](N)C(=O)c1ccccc1, the “activity change, negative = inhibition” value is reported as 1.49% (inactive).
For CCOC(=O)c1ncn2c1CN(C)C(=O)c1c(I)cccc1-2, the “activity change, negative = inhibition” value was -0.559% [at 53 µM] (inactive).
With Clc1ccc(C(Cl)(Cl)Cl)cn1 the “activity change, negative = inhibition” value was 0.351% (inactive).
For C=CC(=O)OCCN(C)C, the “activity change, negative = inhibition” value was -0.379% (inactive).

Each compound was assayed against Acetylcholinesterase (Homo sapiens) (UniProt P22303) (assay: Acetylcholinesterase (AChE) small molecule antagonists: enzyme-based qHTS assay with human liver microsomes (AID 1347399; calls by dose curve; note: nearly all actives have a fitted effect of over 60% in size; note: potency is the fitted concentration of half-maximal effect)). Conditions: Potency: qHTS inhibition; outcome: qHTS inhibition; series mostly up to 115 µM; activity change, negative = inhibition: at the top concentration.
Summary of the method: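 Recombinant human AChE (50 mU/mL in the enzyme mix) and human liver microsomes (0.25 mg/mL final) were preincubated with compound and NADPH (0.25 mg/mL final) for 30 min at 37 C. Acetylthiocholine/DTNB was then added; thiocholine was read colorimetrically after 10 min at room temperature.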
In the case of COC(=O)[C@@H](N)CCCN/C(N)=N/[N+](=O)[O-], the “activity change, negative = inhibition” value is reported as -1.68% [at 53 µM] (inactive).
With COc1cccc(C=O)c1 the “activity change, negative = inhibition” value was 0.688% (inactive).
In the case of CC[C@H](O)C(C[C@H](C)N(C)C)(c1ccccc1)c1ccccc1, the “activity change, negative = inhibition” value is reported as 0.3% (inactive).
CCc1ccc(C2CCNCC2)cc1 was tested, and the “activity change, negative = inhibition” value was -8.65% [at 53 µM] (inactive).
With CCN[C@@H](C)Cc1cccc(C(F)(F)F)c1 the “activity change, negative = inhibition” value was -0.116% [at 53 µM] (inactive).
For CCOC(=O)N(C)N=O, the “activity change, negative = inhibition” value was -1.17% (inactive).
With CCN(CCO)CCn1c(Cc2ccccc2)nc2c1c(=O)n(C)c(=O)n2C the “activity change, negative = inhibition” value was -0.667% [at 53 µM] (inactive).
With CCCCCCCCBr the “activity change, negative = inhibition” value was 0.382% (inactive).
O=C(Cl)OCc1ccccc1 was tested, and the “activity change, negative = inhibition” value was -0.246% (inactive).
CS(=O)(=O)c1ccc(C(=O)C2C(=O)CCCC2=O)c(Cl)c1COCC(F)(F)F was tested, and the “activity change, negative = inhibition” value was -1.38% (inactive).
With CC(C)[N+](C)(CCC(C(N)=O)(c1ccccc1)c1ccccc1)C(C)C the “activity change, negative = inhibition” value was -2.99% [at 53 µM] (inactive).
For CC(Cc1ccccc1)NCCCCl (configuration not stated), the “activity change, negative = inhibition” value was -0.169% [at 53 µM] (inactive).
NCC1(CC(=O)O)CCCCC1 was tested, and the “activity change, negative = inhibition” value was 0.672% [at 53 µM] (inactive).
C[C@H]1CCCC(=O)CCC/C=C/c2cc(O)cc(O)c2C(=O)O1 was tested, and the Potency was “inactive”.
In the case of CCN1CCCC1CNC(=O)C(O)(c1ccccc1)c1ccccc1 (configuration not stated), the “activity change, negative = inhibition” value is reported as 0.336% [at 53 µM] (inactive).
In the case of O=c1[nH]oc2c1CCNC2, the “activity change, negative = inhibition” value is reported as -1.83% [at 53 µM] (inactive).
With Cc1ccc2c(c1)C1CN(C)CCC1N2 (configuration not stated) the activity change, negative = inhibition was -0.336% [at 23.6 µM] (inactive).
CC(C)(C)C(=O)C(Cl)Cl was tested, and the “activity change, negative = inhibition” value was 0.511% (inactive).
In the case of CCNc1nc(NCC)nc(SC)n1, the “activity change, negative = inhibition” value is reported as -0.583% (inactive).
For Cc1ccc2cc(C)ccc2c1, the “activity change, negative = inhibition” value was 0.341% (inactive).
For Nc1c(Cl)c(F)nc(OCC(=O)O)c1Cl, the “activity change, negative = inhibition” value was -0.17% (inactive).
For CNC(=O)Oc1cc(C)c(N(C)C)c(C)c1, the Potency was 12.6 µM (active).
For CCOP(=S)(OCC)Oc1ccc(Cl)cc1Cl, the “activity change, negative = inhibition” value was 1.15% (inactive).
With Cc1ccc(-c2nc3ccc(C)cn3c2CC(=O)N(C)C)cc1 the “activity change, negative = inhibition” value was 4.19% [at 53 µM] (inactive).
In the case of CC(C)(C1CCC(O)CC1)C1CCC(O)CC1 (configuration not stated), the “activity change, negative = inhibition” value is reported as 0.306% (inactive).
C[C@H](CN1CCOCC1)C(C(=O)N1CCCC1)(c1ccccc1)c1ccccc1 was tested, and the “activity change, negative = inhibition” value was 0.078% (inactive).
CCOC(=O)CCl was tested, and the “activity change, negative = inhibition” value was 1.19% (inactive).
In the case of Cl/C=C/CCl, the “activity change, negative = inhibition” value is reported as -1.37% (inactive).
CC(=O)CN(CC(C)=O)N=O was tested, and the “activity change, negative = inhibition” value was -0.0093% (inactive).
Oc1ccc(Cc2ccc(O)cc2)cc1 was tested, and the “activity change, negative = inhibition” value was 0.657% (inactive).
With C[C@H](N)C(=O)c1ccccc1 the “activity change, negative = inhibition” value was 2.06% (inactive).
In the case of Clc1ccc(C(Cl)(Cl)Cl)cn1, the “activity change, negative = inhibition” value is reported as -0.458% (inactive).
With C=CC(=O)OCCN(C)C the “activity change, negative = inhibition” value was -0.333% (inactive).

The compounds below were run against Cytochrome P450 2D6 (Homo sapiens) (UniProt P10635) (assay: Cytochrome P450 Family 2 Subfamily D Member 6 (CYP2D6) small molecule antagonists: luciferase reporter qHTS assay (AID 1671196; note: nearly all actives have a fitted effect of over 50% in size; note: potency is the fitted concentration of half-maximal effect)). Conditions: P450-Glo CYP2D6 enzyme assay, luciferin luminescence, 1 h; series mostly up to 115 µM; activity change, negative = inhibition: at the top concentration.
Sequence of Cytochrome P450 2D6 (Homo sapiens) (P10635 whole entry, looked up): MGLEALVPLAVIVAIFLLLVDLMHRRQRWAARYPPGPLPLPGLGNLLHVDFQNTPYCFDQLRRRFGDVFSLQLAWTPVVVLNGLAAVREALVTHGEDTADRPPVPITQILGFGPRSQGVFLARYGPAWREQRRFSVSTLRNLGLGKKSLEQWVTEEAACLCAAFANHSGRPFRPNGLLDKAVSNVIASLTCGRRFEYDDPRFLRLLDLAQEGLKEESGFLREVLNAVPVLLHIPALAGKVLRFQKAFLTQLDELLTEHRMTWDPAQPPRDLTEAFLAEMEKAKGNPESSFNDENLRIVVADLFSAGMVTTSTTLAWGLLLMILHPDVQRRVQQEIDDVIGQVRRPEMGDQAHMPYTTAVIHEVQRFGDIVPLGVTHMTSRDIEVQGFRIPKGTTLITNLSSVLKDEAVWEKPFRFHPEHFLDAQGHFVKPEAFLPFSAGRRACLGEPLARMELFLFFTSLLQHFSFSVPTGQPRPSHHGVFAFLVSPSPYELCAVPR
Summary of the method: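 Test chemicals meet CYP2D6 plus proluciferin substrate (10 min, RT); NADPH regenerating solution then drives turnover for 1 h. Detection reagent halts the reaction; luminescence measured after 20 min.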
With COC(=O)[C@@H](N)CCCN/C(N)=N/[N+](=O)[O-] the “activity change, negative = inhibition” value was -3.44% [at 53 µM] (inactive).
In the case of COc1cccc(C=O)c1, the “activity change, negative = inhibition” value is reported as -2.91% (inactive).
With CC[C@H](O)C(C[C@H](C)N(C)C)(c1ccccc1)c1ccccc1 the Potency was 1.44 µM (active).
With CCc1ccc(C2CCNCC2)cc1 the Potency was 0.617 µM (active).
In the case of CCN[C@@H](C)Cc1cccc(C(F)(F)F)c1, the Potency is reported as 2.45 µM (active).
For CCOC(=O)N(C)N=O, the “activity change, negative = inhibition” value was 0.394% (inactive).
With CCN(CCO)CCn1c(Cc2ccccc2)nc2c1c(=O)n(C)c(=O)n2C the “activity change, negative = inhibition” value was -28.7% [at 53 µM] (inactive).
For CCCCCCCCBr, the “activity change, negative = inhibition” value was -20% (inactive).
With CC(C)[N+](C)(CCC(C(N)=O)(c1ccccc1)c1ccccc1)C(C)C the Potency was 0.776 µM (active).
CC(Cc1ccccc1)NCCCCl (configuration not stated) was tested, and the Potency was 1.74 µM (active).
In the case of NCC1(CC(=O)O)CCCCC1, the “activity change, negative = inhibition” value is reported as -4.99% [at 53 µM] (inactive).
In the case of C[C@H]1CCCC(=O)CCC/C=C/c2cc(O)cc(O)c2C(=O)O1, the Potency is reported as 54.3 µM (active).
CCN1CCCC1CNC(=O)C(O)(c1ccccc1)c1ccccc1 (configuration not stated) was tested, and the Potency was 4.9 µM (active).
O=c1[nH]oc2c1CCNC2 was tested, and the “activity change, negative = inhibition” value was 0.911% [at 53 µM] (inactive).
With CCNc1nc(NCC)nc(SC)n1 the “activity change, negative = inhibition” value was -12.9% (inactive).
For Cc1ccc2cc(C)ccc2c1, the “activity change, negative = inhibition” value was -2.07% (inactive).
With Nc1c(Cl)c(F)nc(OCC(=O)O)c1Cl the “activity change, negative = inhibition” value was -30.3% (inactive).
With CCOP(=S)(OCC)Oc1ccc(Cl)cc1Cl the “activity change, negative = inhibition” value was -19.5% (inactive).
In the case of CC(C)(C1CCC(O)CC1)C1CCC(O)CC1 (configuration not stated), the “activity change, negative = inhibition” value is reported as -2.13% (inactive).
In the case of C[C@H](CN1CCOCC1)C(C(=O)N1CCCC1)(c1ccccc1)c1ccccc1, the Potency is reported as 43.3 µM (active).
With CCOC(=O)CCl the “activity change, negative = inhibition” value was -8.03% (inactive).
C[C@H](N)C(=O)c1ccccc1 was tested, and the Potency was 42.2 µM (active).
Clc1ccc(C(Cl)(Cl)Cl)cn1 was tested, and the “activity change, negative = inhibition” value was -2.16% (inactive).
With C=CC(=O)OCCN(C)C the “activity change, negative = inhibition” value was -4.47% (inactive).

What follows are compounds tested against Cytochrome P450 2C19 (Homo sapiens) (UniProt P33261) (assay: Cytochrome P450 Family 2 Subfamily C Member 19 (CYP2C19) small molecule antagonists: luciferase reporter qHTS assay (AID 1671197; note: nearly all actives have a fitted effect of over 65% in size; note: potency is the fitted concentration of half-maximal effect)). Conditions: P450-Glo CYP2C19 enzyme, luciferin luminescence, 1 h; series mostly up to 115 µM; activity change, negative = inhibition: at the top concentration.
Sequence of Cytochrome P450 2C19 (Homo sapiens) (P33261 whole entry, looked up): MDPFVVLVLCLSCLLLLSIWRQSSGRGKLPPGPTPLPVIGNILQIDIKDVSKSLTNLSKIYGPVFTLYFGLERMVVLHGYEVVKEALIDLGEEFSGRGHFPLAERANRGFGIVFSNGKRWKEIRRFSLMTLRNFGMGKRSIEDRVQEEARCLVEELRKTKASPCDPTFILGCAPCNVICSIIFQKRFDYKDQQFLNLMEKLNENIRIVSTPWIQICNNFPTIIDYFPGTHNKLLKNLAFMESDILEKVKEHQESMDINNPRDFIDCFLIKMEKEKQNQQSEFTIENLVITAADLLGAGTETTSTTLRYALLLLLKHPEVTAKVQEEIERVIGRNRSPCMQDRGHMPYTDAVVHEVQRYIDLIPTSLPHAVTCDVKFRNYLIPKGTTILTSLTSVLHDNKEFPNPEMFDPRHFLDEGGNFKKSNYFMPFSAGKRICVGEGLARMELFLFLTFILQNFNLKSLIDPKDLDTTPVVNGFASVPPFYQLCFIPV
Summary of the method: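 CYP2C19 P450-Glo, 1536-well qHTS. Cpd + enzyme/proluciferin substrate 10 min RT; + NADPH regen, 37C 1 h; stop with luciferin detection reagent, 20 min RT, luminescence (RLU). Pos ctrl ketoconazole.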
With COc1cccc(C=O)c1 the “activity change, negative = inhibition” value was -4.05% (inactive).
With CCc1ccc(C2CCNCC2)cc1 the “activity change, negative = inhibition” value was -3.38% [at 52.9 µM] (inactive).
In the case of CCN[C@@H](C)Cc1cccc(C(F)(F)F)c1, the “activity change, negative = inhibition” value is reported as 24.9% [at 52.9 µM] (inactive).
With CCOC(=O)N(C)N=O the “activity change, negative = inhibition” value was -11.4% (inactive).
In the case of CCN(CCO)CCn1c(Cc2ccccc2)nc2c1c(=O)n(C)c(=O)n2C, the “activity change, negative = inhibition” value is reported as 6.39% [at 52.9 µM] (inactive).
For NNC(N)=O, the “activity change, negative = inhibition” value was -20.9% (inactive).
With CS(=O)(=O)c1ccc(C(=O)C2C(=O)CCCC2=O)c(Cl)c1COCC(F)(F)F the “activity change, negative = inhibition” value was -7.59% (inactive).
With CC(C)[N+](C)(CCC(C(N)=O)(c1ccccc1)c1ccccc1)C(C)C the “activity change, negative = inhibition” value was -25.3% [at 52.9 µM] (inactive).
With CC(Cc1ccccc1)NCCCCl (configuration not stated) the “activity change, negative = inhibition” value was 8.6% [at 52.9 µM] (inactive).
In the case of NCC1(CC(=O)O)CCCCC1, the “activity change, negative = inhibition” value is reported as 13.8% [at 52.9 µM] (inactive).
With C[C@H]1CCCC(=O)CCC/C=C/c2cc(O)cc(O)c2C(=O)O1 the Potency was 17.2 µM (active) and 29.2 µM (active).
In the case of CCN1CCCC1CNC(=O)C(O)(c1ccccc1)c1ccccc1 (configuration not stated), the “activity change, negative = inhibition” value is reported as -3.26% [at 52.9 µM] (inactive).
Cc1ccc2c(c1)C1CN(C)CCC1N2 (configuration not stated) was tested, and the activity change, negative = inhibition was -12.5% [at 23.6 µM] (inactive).
CC(C)(C)C(=O)C(Cl)Cl was tested, and the “activity change, negative = inhibition” value was 7.63% (inactive).
In the case of Cc1ccc2cc(C)ccc2c1, the “activity change, negative = inhibition” value is reported as -11.9% (inactive).
With CNC(=O)Oc1cc(C)c(N(C)C)c(C)c1 the Potency was 79.7 µM (active).
With CCOP(=S)(OCC)Oc1ccc(Cl)cc1Cl the Potency was 0.399 µM (active).
In the case of Cc1ccc(-c2nc3ccc(C)cn3c2CC(=O)N(C)C)cc1, the “activity change, negative = inhibition” value is reported as -8.69% [at 52.9 µM] (inactive).
For CC(C)(C1CCC(O)CC1)C1CCC(O)CC1 (configuration not stated), the Potency was 71 µM (active).
C[C@H](CN1CCOCC1)C(C(=O)N1CCCC1)(c1ccccc1)c1ccccc1 was tested, and the Potency was 96.9 µM (active).
With CCOC(=O)CCl the “activity change, negative = inhibition” value was -18.2% (inactive).
In the case of Cl/C=C/CCl, the “activity change, negative = inhibition” value is reported as -1.93% (inactive).
For CC(=O)CN(CC(C)=O)N=O, the “activity change, negative = inhibition” value was 1.13% (inactive).
C[C@H](N)C(=O)c1ccccc1 was tested, and the Potency was 47.3 µM (active).
In the case of Clc1ccc(C(Cl)(Cl)Cl)cn1, the “activity change, negative = inhibition” value is reported as -8.49% (inactive).
